Source: PubChem BioAssay (NCATS)
Values joined by “and” are separate entries in the source; they are usually repeats but may differ in a detail not shown here. Equal entries are not always repeated. A number with no mark means an inactive call. Inconclusive results are not listed. Active and inactive are the calls of the source. Unless noted, calls come from the whole dose curve; as a rule, active = well fitted curve in the direction sought with a large enough effect; inconclusive = small, poorly fitted or top-dose-only effect, or another doubt; inactive = no such curve, though single readings can be large; an effect the other way counts as inactive or inconclusive.

What was measured:
[1] = target: Cytochrome P450 3A4 (Homo sapiens) (UniProt P08684); assay: qHTS Assay for Inhibitors and Substrates of Cytochrome P450 3A4 (AID 884); note: nearly all actives have a fitted effect of over 50% in size; note: potency is the fitted concentration of half-maximal effect; for activity change, negative = inhibition: series mostly up to about 57 µM; % is set by controls: 0 for no effect and ±100 for the full control effect
In short: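 20 nM human CYP3A4 with 25 uM Luciferin-PPXE (at KM) in 200 mM KPO4, preincubated 10 min with compound; NADPH regeneration started a 60 min RT reaction. Luciferin detected by luminescence, normalized to 57 uM ketoconazole as full inhibition.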

[2] = target: Cytochrome P450 3A4 (Homo sapiens) (UniProt P08684); assay: qHTS Assay for Activators of Cytochrome P450 3A4 (AID 885); note: nearly all actives have a fitted effect of over 65% in size
In short: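 Steps: enzyme/substrate mix dispensed; compound added, 10 min RT; NADPH regeneration solution added, 60 min RT; luciferin detection buffer stops reaction; 20 min later luminescence measured.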

[3] = target: Cytochrome P450 2C19 (Homo sapiens) (UniProt P33261); assay: qHTS Assay for Inhibitors and Substrates of Cytochrome P450 2C19 (AID 899); note: nearly all actives have a fitted effect of over 60% in size; note: potency is the fitted concentration of half-maximal effect
In short: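 Human CYP2C19 (5nM) with Luciferin-H EGE at 10uM (its KM) in 50mM KPO4 was preincubated with compound for 10 min at 37C. NADPH regeneration started a 60 min 37C reaction. Luciferin was read by luminescence, normalized to 57uM ketoconazole.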

[4] = Confirmation and Secondary Assay for Modulators of Hemoglobin Beta Chain Splicing at IVS2 654 locus (AID 910);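 note: per-well total GFP intensity by laser scanning cytometry after 2-day treatment; % of control where 0% means no effect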
In short: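 HeLa cells stably carrying EGFP interrupted by mutant beta-globin IVS2-654 intron (CMV-driven) were treated with compound for 2 days at 37C; corrected splicing was scored as total peak GFP intensity per well (488 nm excitation, 500-520 nm emission).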

[5] = Confirmation and Secondary Assay for Modulators of Hemoglobin Beta Chain Splicing at IVS2 705 locus (AID 930);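 note: HeLa cells stably expressing the EGFP-705 splicing reporter; series mostly up to about 46 µM; % of control where 0% means no effect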
In short: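 Restored EGFP fluorescence after 2-day compound exposure reports splicing correction in IVS2-705 EGFP reporter HeLa cells; positive control was 500 nM splice-blocking PNA oligo. Signal measured as well total peak GFP intensity (488 nm excitation).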

[6] = target: Cytochrome P450 2D6 (Homo sapiens) (UniProt P10635); assay: qHTS Assay for Inhibitors and Substrates of Cytochrome P450 2D6 (AID 891); note: nearly all actives have a fitted effect of over 60% in size; note: potency is the fitted concentration of half-maximal effect;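 for activity change, negative = inhibition: luciferin methyl ether substrate demethylated by CYP2D6 with NADPH regeneration; % is set by controls: 0 for no effect and ±100 for the full control effect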
In short: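 Human CYP2D6 (5 nM) with 30 uM Luciferin-ME EGE (at Km) in 100 mM KPO4, compound preincubated 10 min, then NADPH regeneration system for 60 min at room temperature. Luciferin read by luminescence; normalized to 1.43 uM quinidine.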

[7] = qHTS Assay for Identification of Small Molecule Agonists for Hypoxia Response Element Signaling Pathway (AID 914; active = well fitted activation curve with a large enough effect in the signal ratio, with a control signal flat, not every such curve was filed as active; the % refers to the signal ratio; note: % of control where 0% means no effect); details: ME-180 (cervical carcinoma) HRE-bla reporter, beta-lactamase ratio, CoCl2, 17 h; stronger effect = higher value
In short: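 AC50 values come from titration-series %Activity, taken as the 460/530nm ratio of CCF4 fluorescence (excitation 405nm). CellSensor HRE-bla ME-180 cells were treated 17 hours at 37 C with compound plus an EC50 level of CoCl2.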

Sequence of Cytochrome P450 2C19 (Homo sapiens) (P33261 whole entry, looked up): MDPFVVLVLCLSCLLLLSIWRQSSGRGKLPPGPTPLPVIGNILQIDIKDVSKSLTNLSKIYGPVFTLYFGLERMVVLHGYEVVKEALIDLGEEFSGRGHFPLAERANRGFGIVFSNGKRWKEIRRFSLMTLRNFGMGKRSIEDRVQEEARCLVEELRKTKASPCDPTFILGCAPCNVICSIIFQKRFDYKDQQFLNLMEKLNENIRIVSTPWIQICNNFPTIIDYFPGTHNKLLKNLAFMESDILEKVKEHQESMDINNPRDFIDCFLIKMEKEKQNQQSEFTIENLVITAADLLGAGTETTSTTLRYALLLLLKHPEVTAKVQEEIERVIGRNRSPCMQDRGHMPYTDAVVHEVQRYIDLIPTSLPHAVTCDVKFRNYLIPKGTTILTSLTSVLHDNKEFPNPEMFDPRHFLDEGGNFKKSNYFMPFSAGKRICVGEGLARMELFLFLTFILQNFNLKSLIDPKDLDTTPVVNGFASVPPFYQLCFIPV
Sequence of Cytochrome P450 3A4 (Homo sapiens) (P08684 whole entry, looked up): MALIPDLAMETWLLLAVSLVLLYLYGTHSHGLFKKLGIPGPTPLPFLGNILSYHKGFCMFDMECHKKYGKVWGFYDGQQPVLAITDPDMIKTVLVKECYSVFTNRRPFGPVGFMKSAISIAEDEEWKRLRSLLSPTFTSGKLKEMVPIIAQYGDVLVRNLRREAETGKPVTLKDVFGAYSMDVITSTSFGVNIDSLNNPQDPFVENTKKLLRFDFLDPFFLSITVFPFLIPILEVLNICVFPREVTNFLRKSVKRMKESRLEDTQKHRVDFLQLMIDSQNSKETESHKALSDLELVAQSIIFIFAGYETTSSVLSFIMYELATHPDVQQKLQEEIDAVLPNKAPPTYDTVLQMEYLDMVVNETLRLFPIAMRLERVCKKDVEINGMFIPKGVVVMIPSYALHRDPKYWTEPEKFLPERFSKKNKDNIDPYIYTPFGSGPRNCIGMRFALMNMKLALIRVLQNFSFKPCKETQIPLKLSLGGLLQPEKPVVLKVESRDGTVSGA
Sequence of Cytochrome P450 2D6 (Homo sapiens) (P10635 whole entry, looked up): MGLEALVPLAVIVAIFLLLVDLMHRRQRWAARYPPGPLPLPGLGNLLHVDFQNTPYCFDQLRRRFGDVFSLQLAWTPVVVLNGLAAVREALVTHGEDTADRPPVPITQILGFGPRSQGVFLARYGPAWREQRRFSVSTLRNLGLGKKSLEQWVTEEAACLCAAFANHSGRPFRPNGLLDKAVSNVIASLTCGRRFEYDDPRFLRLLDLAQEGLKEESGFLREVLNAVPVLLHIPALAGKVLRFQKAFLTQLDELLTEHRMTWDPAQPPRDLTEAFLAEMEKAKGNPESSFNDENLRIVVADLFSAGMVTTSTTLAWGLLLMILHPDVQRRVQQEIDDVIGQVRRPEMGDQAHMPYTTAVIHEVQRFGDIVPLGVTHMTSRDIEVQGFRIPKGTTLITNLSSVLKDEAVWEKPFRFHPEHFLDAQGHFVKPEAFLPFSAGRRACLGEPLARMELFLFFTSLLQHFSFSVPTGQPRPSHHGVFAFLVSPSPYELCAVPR

C[C@@H](c1ccccc1)N1C(=O)[C@H]2[C@H]3[C@H](O)[C@H](O)C/C(=N/OC[C@@H](O)COCc4ccco4)[C@@H]3CC[C@@H]2C1=O
Potency [1]: 3.16 µM (active) | activity change, positive = activation [2]: -82.9% [at 11.4 µM] | Potency [3]: inactive

COc1ccc2c(c1)OC/C(=C/c1ccc(OC)c(OC)c1)C2=O
Potency [1]: 7.94 µM (active) | Potency [2]: inactive | outcome [4]: inactive | outcome [5]: inactive

COCOc1ccc(Br)cc1C(=O)[C@H]1O[C@H]1c1cccc(OC)c1
Potency [1]: 3.98 µM (active) | activity change, positive = activation [2]: -113% [at 11.4 µM] | Potency [3]: 0.0631 µM (active)

Nc1nc2c(ncn2C2OC(COC(=O)c3ccccc3)C(OC(=O)c3ccccc3)C2OC(=O)c2ccccc2)c(=O)[nH]1 (stereo not drawn)
Potency [1]: 3.98 µM (active) | Potency [2]: inactive | outcome [4]: inactive | outcome [5]: inactive

CC(=O)Oc1c(-c2ccccc2)oc2c(CC=C(C)C)c3c(c(OC(C)=O)c2c1=O)C=CC(C)(C)O3
Potency [1]: 10 µM (active) | Potency [2]: inactive | outcome [4]: inactive | outcome [5]: inactive

COc1ccc(/C=C/C(=O)c2ccccc2O)cc1
activity change, negative = inhibition [1]: -17.2% [at 11.4 µM] | Potency [6]: 3.16 µM (active) | Potency [3]: 1.26 µM (active)

COc1ccc(O[C@H]2C=C[C@@H](c3ccccc3)O[C@H]2CO/N=C(/C)CCC(=O)OC[C@@H]2O[C@H](c3ccccc3)C=C[C@@H]2Oc2ccc(OC)cc2)cc1
Potency [1]: 3.98 µM (active) | activity change, positive = activation [2]: -65.1% [at 11.4 µM] | activation [7]: 3.42%

COc1cc(OC)c2c(=O)c(-c3ccc4c(c3)OCO4)coc2c1
Potency [1]: 6.31 µM (active) | Potency [2]: inactive | outcome [4]: inactive | outcome [5]: inactive

CCc1cc2c(nc1CC)CCN(CC/C(C)=N/O[C@@H](C)c1cn([C@H](CO)Cc3ccccc3)nn1)C2
Potency [1]: 3.16 µM (active) and 3.98 µM (active) | activity change, positive = activation [2]: -78.5% [at 11.4 µM] and -65.5% [at 11.4 µM] | activation [7]: -4.74%

COC(=O)NC(/C(C(=O)OC)=C(\C)NCc1ccccc1)c1ccc(Cl)cc1 (stereo not drawn)
activity change, negative = inhibition [1]: -24.6% [at 11.4 µM] | Potency [3]: 5.01 µM (active)

CCOC(=O)OCC1OC(c2ccccc2)C=CC1Oc1ccc(F)cc1C (stereo not drawn)
activity change, negative = inhibition [1]: -28.9% [at 11.4 µM] | Potency [6]: inactive | Potency [3]: 2 µM (active)

COc1ccc(O[C@H]2C=C[C@@H](c3ccccc3)O[C@H]2COC(=O)CC/C(C)=N\O[C@@H](C)c2cn([C@H]3COC[C@H]3O)nn2)cc1
Potency [1]: 3.98 µM (active) | activity change, positive = activation [2]: -77.3% [at 11.4 µM] | Potency [3]: 2.51 µM (active)

C#CCCCO/N=C1/C[C@@H](O)[C@@H](O)[C@@H]2[C@@H]3C(=O)N(C4CCCCC4)C(=O)[C@H]3CC[C@@H]12
Potency [1]: 3.16 µM (active) | activity change, positive = activation [2]: -78.4% [at 11.4 µM] | activation [7]: -13.1%

CC1(C)C(=O)C=C[C@@]2(C)C1C=C[C@@]1(C)C2CC[C@@]2(C)C(c3ccoc3)OC(=O)C3OC312 (stereo partly drawn)
Potency [1]: 7.94 µM (active) | Potency [2]: inactive | outcome [4]: inactive | outcome [5]: inactive

CC(=O)c1c(O)cc(O)cc1O
Potency [1]: 3.16 µM (active) | Potency [2]: inactive | outcome [4]: inactive | outcome [5]: inactive

COc1ccc(O[C@H]2C=C[C@@H](c3ccccc3)O[C@H]2CO/N=C\C[C@@H]2C=C[C@H](OC(C)=O)[C@H](COC(C)=O)O2)cc1
Potency [1]: 3.98 µM (active) | activity change, positive = activation [2]: -90.6% [at 11.4 µM] | Potency [3]: 0.794 µM (active)
